KDM5B inh: blocks human KDM5B histone demethylase activity. Q9UGL1. KDM5B demethylase, FDH-coupled NADH fluorescence (FDH is formaldehyde dehydrogenase). Potency, µM (series often up to 57.7 µM), usual class: inhibitors. 220,000 compounds, 2.6% hits. AID 1347165; note: potency is the fitted concentration of half-maximal effect; 0% is about no effect; nearly all actives have a fitted effect of over 70% in size
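qHTS format, multiple compound concentrations. Buffer 50 mM HEPES pH 7.5/0.01% Tween-20; 200 nM KDM5BΔAP final; 10 min compound preincubation; substrate-mix levels 12.5 µM peptide, 25 µM α-KG, 0.25 mM NAD⁺; 30 min RT; ΔRFU.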
IP6K1 inh: blocks human inositol hexakisphosphate kinase 1; activity change, % (series mostly up to about 58 µM); IP6K1 kinase, ADP-Glo luminescence, 2 h; hits give low values; Q92551; 140,000 compounds, 0.81% hits; in the data active = activity change below about -25%; note: % is set by controls: 0 for no effect and ±100 for the full control effect
Target sequence (Q92551 whole entry, looked up): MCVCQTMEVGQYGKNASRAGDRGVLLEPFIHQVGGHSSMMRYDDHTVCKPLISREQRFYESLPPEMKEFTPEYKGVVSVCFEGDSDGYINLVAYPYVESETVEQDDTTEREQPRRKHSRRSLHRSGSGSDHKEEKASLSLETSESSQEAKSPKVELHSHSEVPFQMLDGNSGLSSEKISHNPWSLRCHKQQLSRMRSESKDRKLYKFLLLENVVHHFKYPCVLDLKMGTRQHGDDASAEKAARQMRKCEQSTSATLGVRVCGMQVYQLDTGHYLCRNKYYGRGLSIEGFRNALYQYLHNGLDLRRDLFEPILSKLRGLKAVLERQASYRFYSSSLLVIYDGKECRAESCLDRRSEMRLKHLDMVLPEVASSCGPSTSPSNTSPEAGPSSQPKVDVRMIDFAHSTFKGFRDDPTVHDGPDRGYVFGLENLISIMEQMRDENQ
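ADP-Glo luminescence measures ADP made by human IP6K1 during a 2 h RT reaction with ATP/IP6 (mix at 1.3 mM/130 uM); top library doses 57.5 and 19.1 uM final.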
SNCA expr inh: inhibitors of alpha-synuclein (SNCA) gene expression | 140,000 compounds, 0.17% hits | HEK-293 SNCA-luciferase knock-in, luminescence, 24 h | Potency, µM (titrated, usually from 57.2 µM), for the others: top-dose activity change, negative = inhibition, actives largely listed as inhibitors;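 note: potency is the fitted concentration of half-maximal effect; plate controls were DMSO cells for no effect and cell-free wells for full effect; nearly all actives have a fitted effect of over 45% in size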
SNCA viab count: cell viability loss counter-screen; AID 1671193; 150,000 compounds, 0.12% hits; HEK-293-SNCA-luc viability, GF-AFC fluorescence, 24 h; Potency, µM (titrated, usually from 57.1 µM), without a hit: top-dose activity change, negative = cytotoxicity, actives largely listed as cytotoxic;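 note: potency is the fitted concentration of half-maximal effect; 0% = DMSO-treated cells and -100% = medium-only wells without cells; nearly all actives have a fitted effect of over 30% in size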
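Cytotoxicity counterscreen: after 24 h compound treatment of genome-edited SNCA-luciferase HEK-293 cells, live-cell protease substrate GF-AFC read by fluorescence after 30 min; activity scaled between DMSO (0%) and medium-only (-100%), curves Hill-fitted.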
The depositor's hits bear a star; i = inactive; ? = inconclusive; . = no result shown; [ ] = remark or other dose. The list is not random: actives were taken first. Their share in the collection is about 2.8%. Unless noted, calls come from the whole dose curve; as a rule, active = well fitted curve in the direction sought with a large enough effect; inconclusive = small, poorly fitted or top-dose-only effect, or another doubt; inactive = no such curve, though single readings can be large; an effect the other way counts as inactive or inconclusive.

SMILES	KDM5B inh	IP6K1 inh	SNCA expr inh	SNCA viab count
CCc1ccc(N2CC(c3noc(-c4ccc(OC)c(F)c4)n3)CC2=O)cc1 (configuration not stated)	31.6µM*	33.7	30.1%	7.5%
Cc1nc(CCC(=O)NCc2ccc3[nH]c(-c4ccccc4F)c(C)c3c2)n[nH]1	25.1µM*	18.4	113.6%	-5.9%
COCCn1cnc2ccc(-c3ccc(F)cc3)nc2c1=O	35.5µM*	-1.2	21.5%[87.6 µM]	3.8%[87.6 µM]
COc1ccc(OC2CCN(C3CCCC3)CC2)c(C(=O)NCCCN2CCCC2=O)c1	31.6µM*	21.5	16.0%	2.6%
CC1=C[C@@H](CNCCN2CCOCC2)[C@H](C(C)C)C[C@H]1Cc1nnc(-c2ccc(C)cc2)o1	i	17.2	-12.4%	?
COc1ccc(OC)c(C(C)NC(=O)CC(C)(C)C)c1 (configuration not stated)	i	.	.	.
Cc1cccc(Nc2ncncc2-c2nc(-c3ccccc3)no2)c1C	28.2µM*	-11.5	-30.0%	-0.5%
O=C(c1ccc2c(c1)OCO2)N1CCC(c2nnc3n2CCNC3)CC1	50.1µM*	11.3	-11.8%	3.7%
COC(=O)[C@@H]1CCCN1c1ccc(-c2nc(-c3ccccc3F)no2)cn1	25.1µM*	3.4	11.2µM*	-11.9%
Cc1ccccc1Cn1cc(-c2ccncc2)cc1C(=O)NC(C)c1ccccn1 (configuration not stated)	31.6µM*	2.2	2.5%	-11.5%
CCCNC(=O)c1cccc2c1CCN2C(=O)Nc1ccc(OC)cc1	i	-5.0	28.2µM*	-9.6%
Cc1ccc(-c2cc3c(=O)n(CCNC(=O)c4cccc5[nH]ccc45)ccn3n2)cc1C	28.2µM*	-4.2	-15.7%	?
CCN1c2cc(C(=O)NCc3ccc(F)c(Cl)c3)ccc2C(=O)N2CCCCCC21 (configuration not stated)	?	-13.5	-26.2%	?
COCC(=O)N1CCCN(c2nc3ncccc3o2)CC1	28.2µM*	-8.4	4.7%[87.6 µM]	3.6%[87.6 µM]
O=C(NCc1ccc(Cl)nc1)c1cnn2c1CN(C(=O)c1ccccc1)CC2	i	16.4	0.3%	-4.0%
Cc1ccc(NC(=O)CN2CCC(C(=O)N3CCCCCC3)CC2)cc1	i	.	.	.
CCc1ccc(C(=O)/C=C/c2cccc([N+](=O)[O-])c2)cc1	i	.	.	.
Cc1noc(C)c1-c1cc(-c2cccnc2)cn2cncc12	35.5µM*	-20.8	2.4%[87.6 µM]	11.3%[87.6 µM]
COc1ccc(CN2CCn3c(nnc3C3CCNCC3)C2)cc1	i	2.6	33.9%	4.5%
Cc1ccc2[nH]c(=O)cc(C(=O)N3CCOC(CCCC(C)C)C3)c2c1 (configuration not stated)	28.2µM*	9.2	-19.5%	-14.0%
COC(=O)CNC(=O)N1CCc2c(nc3cc(-c4ccccc4Cl)[nH]n3c2=O)C1	22.4µM*	51.1	?	7.4%
COc1ccc(C(=O)N2CCCN(c3cc(-c4ccc(OC)cc4)[nH]n3)CC2)cc1	i	3.1	6.2%	-10.0%
Cc1cccc(-c2noc([C@@H]3C[C@@H](O)CN3Cc3cccc(C#N)c3)n2)c1	i	9.5	99.1%[87.6 µM]	-12.3%[87.6 µM]
CC1CCC(NC(=O)c2ccc3c(c2)CCCC3)CC1 (configuration not stated)	i	.	.	.
COc1ccc(NC(=O)C2CCCN(S(=O)(=O)c3ccc4[nH]c(=O)ccc4c3)C2)cc1OC (configuration not stated)	?	26.9	19.3%	6.5%
SMILES	KDM5B inh	IP6K1 inh	SNCA expr inh	SNCA viab count
CC(C)CCNC(=O)Cn1ccn2nc3c(c2c1=O)CCCC3	20µM*	1.7	?	-5.0%
CN1[C@@H](CCC(=O)N2CCN(c3ccccn3)CC2)CNC(=O)[C@@H]2[C@H]1CCN2Cc1ccc(CO)o1	31.6µM*	4.9	-10.0%	-12.2%
Cc1ncnc(N2CCN(C(=O)C3CCN(C(=O)C4CC4)CC3)CC2)c1C	i	18.2	8.5%	1.3%
CCOCCCNC(=O)C1CCN(c2cnn(CC3CC3)c(=O)c2)C1 (configuration not stated)	i	27.1	7.0%	-2.1%
COc1cccc(N2CCN(C(=O)c3cccc(NC(=O)c4nsc5ccccc45)c3)CC2)c1	i	-9.8	28.5%	2.5%
COc1ccc(CC(=O)NC(C)C(=O)N2CCN(c3ccccn3)CC2)c(Cl)c1 (configuration not stated)	?	23.0	15.4%	6.9%
c1ccc(-c2noc(-c3cncnc3NCC3CCCO3)n2)cc1 (configuration not stated)	?	5.4	81.9%	-12.0%
CCOc1c(Cl)cc(C(=O)N2CCN(C(=O)OC(C)(C)C)CC2)cc1OC	i	.	.	.
Cc1ccccc1NC(=O)CCc1ccnc(N2CCCC2)c1	28.2µM*	8.0	21.8%	0.2%
Cc1ccc2c(=O)cc(C(=O)Nc3ccc(S(=O)(=O)N4CCCCC4)cc3)oc2c1C	i	19.6	-16.9%	12.2%
CCC(=O)Nc1ccc(C)cc1-c1nc2ccccc2n(CC(=O)c2ccc(C)cc2)c1=O	i	23.7	28.2µM*	17.4%
CN(C(=O)c1ccc2c(c1)NC(C)(COCC1CC1)CO2)c1ccccc1 (configuration not stated)	i	-11.2	-16.1%[87.6 µM]	-2.8%[87.6 µM]
C[C@@H]1CN(C(=O)c2ccc3c(c2)NC(C)(COCC2CC2)CO3)C[C@H](C)O1 (some centres not stated)	i	4.8	-12.1%[87.6 µM]	12.6%[87.6 µM]
CN(C)c1cccc(NC(=O)c2ccc3c(c2)NC(C)(COc2cccnc2)CO3)c1 (configuration not stated)	?	-15.2	30.5%[87.6 µM]	-4.8%[87.6 µM]
COCc1nc2nc(-c3ccccc3)c(-c3ccc([S+](C)(=O)[O-])cc3)cc2n1C	35.5µM*	8.8	-3.2%[87.6 µM]	4.8%[87.6 µM]
CN(C)c1cccc(C(=O)NC2CCN(c3cc(-c4ccc(F)cc4)[nH]n3)CC2)c1	i	23.6	233.8%	9.1%
c1cncc(-c2cc3c(cn2)CN(Cc2ccncc2)CCN3)c1	?	-2.3	9.8%[87.6 µM]	-3.3%[87.6 µM]
Cc1nnc2n1CCC(NC(=O)c1cccn1C)CC2 (configuration not stated)	20µM*	-2.4	24.4%	5.6%
COc1ccc(CC(=O)N2CC[C@@H](CC(=O)O)[C@@H](CC3=NCCc4cc(OC)c(OC)cc43)C2)cc1	31.6µM*	15.4	6.1%	5.9%
CN1CC(=O)N(C2CCCNC2)Cc2c1ncnc2N(C)Cc1ccc(F)cc1 (configuration not stated)	22.4µM*	-11.6	9.3%	-0.1%
COc1ccc(Cl)cc1-c1ccc2c(c1)C(=O)N1CCN(C(=O)CN)C[C@H]1C(=O)N2	35.5µM*	25.9	-7.9%[87.6 µM]	-3.7%[87.6 µM]
Cc1ccc(NC(=O)N[C@H]2C[C@@](O)(C(=O)N[C@H]3CCCNC3=O)C[C@@H](O)[C@@H]2O)cc1	i	6.5	-15.7%[87.6 µM]	5.8%[87.6 µM]
CC(CCc1ccccc1)NC(=O)CSc1n[nH]c(-c2ccccc2Cl)n1 (configuration not stated)	i	20.0	-26.5%	6.3%
CC(=O)NCC(=O)N1Cc2ccccc2CC2(CCCCN2CC2CCNC2)C1 (configuration not stated)	2.82µM*	-8.8	-10.2%	0.8%
C1CCC(CN2CCn3c(nnc3C3CCCNC3)C2)CC1 (configuration not stated)	25.1µM*	4.8	-28.2%	-29.8%
CC1(COc2ccccc2)COc2ccc(C(=O)NCc3cccc(F)c3)cc2N1 (configuration not stated)	31.6µM*	5.1	-34.7%[87.6 µM]	-15.6%[87.6 µM]
COc1ccc(-c2ccc3c(c2)C(=O)N2CC[C@H](NC(=O)NC(C)C)[C@H]2C(=O)N3)c(OC)c1	?	-0.4	4.3%	3.9%

Screens as filed in PubChem.
